Results filed as inconclusive are left out. Activity calls are given as the source filed them. Calls follow the shape of the dose curve; as a rule, active = well fitted curve in the direction sought with a large enough effect; inconclusive = small, poorly fitted or top-dose-only effect, or another doubt; inactive = no such curve, though single readings can be large; an effect the other way counts as inactive or inconclusive.
Tests used:
HACAT = experiment: qHTS assay to identify novel small-molecules to repurpose for Merkel cell carcinoma treatment (AID 1296009); conditions: MCC and control cell lines, CellTiter-Glo viability, 72 h; at 44.8 µM (top of the series) unless noted; also: nearly all actives have a fitted effect of over 60% in size; also: potency is read from the fitted curve at half-maximal effect
In short: (§1)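 qHTS format: cells treated with library compounds in DMSO across 8 (NPC) or 11 (MIPE) concentrations. Readout after 72 hr at 37 degree celsius was CellTiter-Glo luminescence.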

MCC-13 = experiment: as above; conditions: MCC and control cell lines, CellTiter-Glo viability, 72 h; series mostly up to 46 µM
In short: as §1

MCC-26 = experiment: as above; conditions: MCC and control cell lines, CellTiter-Glo viability, 72 h; series mostly up to 46 µM
In short: as §1

UISO = experiment: as above; conditions: MCC and control cell lines, CellTiter-Glo viability, 72 h; series mostly up to 46 µM
In short: as §1

C33A = experiment: Primary qHTS to identify gynecologic anti-cancer compounds using libraries of approved drugs and bioactive compounds (AID 1345084); conditions: Gynecologic cancer cell panel viability, ATPlite luminescence, 48 h; series mostly up to 57.5 µM; also: nearly all actives have a fitted effect of over 55% in size
In short: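 Cell viability after 48 h drug treatment, ATPlite luminescence readout; five doses.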

MKL-1 = experiment: qHTS assay to identify novel small-molecules to repurpose for Merkel cell carcinoma treatment (AID 1296009); conditions: MCC and control cell lines, CellTiter-Glo viability, 72 h; series mostly up to 46 µM; also: nearly all actives have a fitted effect of over 60% in size; also: potency is read from the fitted curve at half-maximal effect
In short: as §1

MKL-2 = experiment: as above; conditions: MCC and control cell lines, CellTiter-Glo viability, 72 h; series mostly up to 46 µM
In short: as §1

HEK293T = experiment: as above; conditions: MCC and control cell lines, CellTiter-Glo viability, 72 h; at 44.8 µM (top of the series) unless noted
In short: as §1

WaGa = experiment: as above; conditions: MCC and control cell lines, CellTiter-Glo viability, 72 h; series mostly up to 46 µM
In short: as §1

NIH3T3 = experiment: as above; conditions: MCC and control cell lines, CellTiter-Glo viability, 72 h; at 44.8 µM (top of the series) unless noted
In short: as §1
% is scaled to controls: 0 for no effect and ±100 for the full control effect.

COc1cc2c(cc1OC)C(C(C(=O)N(CCc1ccc(OC)c(OC)c1OC)CCc1ccc(OC)c(OC)c1OC)c1ccccc1)=NCC2 (stereo not given)
inactive: outcome (HACAT) | Potency (MCC-13) | Potency (MCC-26) | Potency (UISO) | Potency (C33A)

CC(=O)c1ccc2c(c1)N(CCCN1CCC(CCO)CC1)c1ccccc1S2
active: Potency (MKL-2) 21100 nM
inactive: outcome (HACAT) | Potency (MCC-13) | Potency (MCC-26) | Potency (MKL-1) | Potency (C33A)

CC(=O)OCC(=O)NCCCOc1cccc(CN2CCCCC2)c1
inactive: outcome (HEK293T) | Potency (MCC-13) | Potency (MKL-1) | Potency (MKL-2) | Potency (UISO) | Potency (WaGa) | Potency (C33A)

CC1(C)O[C@@H]2C[C@H]3[C@@H]4C[C@H](F)C5=CC(=O)C=C[C@]5(C)[C@H]4[C@@H](O)C[C@]3(C)[C@]2(C(=O)CO)O1
inactive: Potency (MCC-13) | Potency (MCC-26) | Potency (MKL-1) | Potency (MKL-2) | Potency (UISO) | Potency (WaGa) | Potency (C33A)

OCc1ccccc1O
inactive: outcome (HEK293T) | Potency (MCC-13) | Potency (MCC-26) | Potency (MKL-1) | Potency (MKL-2) | Potency (UISO) | Potency (WaGa) | Potency (C33A)

CNC(=O)CN(CCN(CCN(CC(=O)[O-])CC(=O)NC)CC(=O)[O-])CC(=O)[O-].O.[Gd+3]
inactive: outcome (HEK293T) | Potency (MCC-13) | Potency (MKL-1) | Potency (MKL-2) | Potency (UISO) | Potency (WaGa) | Potency (C33A)

CCCCCCCCCCCCCCCCCC(=O)OCC(O)CO (stereo not given)
inactive: Potency (MCC-13) | Potency (MCC-26) | Potency (MKL-1) | Potency (MKL-2) | Potency (UISO) | Potency (WaGa) | Potency (C33A)

NC(=O)c1cc[n+](CC2=C(C(=O)[O-])N3C(=O)[C@@H](NC(=O)Cc4cccs4)[C@H]3SC2)cc1
inactive: Potency (MCC-13) | Potency (MCC-26) | Potency (MKL-1) | Potency (MKL-2) | outcome (NIH3T3) | Potency (UISO) | Potency (WaGa) | Potency (C33A)

Cc1cccn2c(=O)c(-c3nnn[nH]3)cnc12
inactive: outcome (HEK293T) inactive [at 17.4 µM] | Potency (MCC-13) | Potency (MKL-1) | Potency (MKL-2) | Potency (UISO) | Potency (WaGa) | Potency (C33A)

CCOC(=O)c1cccc(N)c1
inactive: Potency (MCC-13) | Potency (MCC-26) | Potency (MKL-1) | Potency (MKL-2) | Potency (UISO) | Potency (WaGa) | Potency (C33A)

Oc1cc(O)c2c(c1)O[C@H](c1ccc(O)c(O)c1)[C@H](O)C2
inactive: outcome (HEK293T) | Potency (MCC-13) | Potency (MCC-26) | Potency (MKL-1) | Potency (MKL-2) | Potency (UISO) | Potency (WaGa) | Potency (C33A)

NC(=O)CC[C@@H]1NC(=O)[C@H](Cc2ccccc2)NC(=O)[C@H](Cc2ccc(O)cc2)NC(=O)CCSSC[C@@H](C(=O)N2CCC[C@H]2C(=O)N[C@@H](CCCN=C(N)N)C(=O)NCC(N)=O)NC(=O)[C@H](CC(N)=O)NC1=O
inactive: Potency (MCC-13) | Potency (MCC-26) | Potency (MKL-1) | Potency (MKL-2) | outcome (NIH3T3) | Potency (UISO) | Potency (WaGa) | Potency (C33A)

Cc1onc(-c2c(Cl)cccc2Cl)c1C(=O)N[C@@H]1C(=O)N2[C@@H]1SC(C)(C)[C@@H]2C(=O)O
inactive: outcome (HEK293T) | Potency (MCC-13) | Potency (MCC-26) | Potency (MKL-1) | Potency (MKL-2) | Potency (UISO) | Potency (WaGa) | Potency (C33A)

CCOC(=O)COc1ccc2c(C)c(CCN(CC)CC)c(=O)oc2c1Cl
inactive: outcome (HEK293T) | Potency (MCC-13) | Potency (MCC-26) | Potency (UISO) | Potency (C33A)

COc1cc2c(cc1OC)[C@@H]1CC(=O)[C@@H](CC(C)C)CN1CC2
inactive: Potency (MCC-13) | Potency (MCC-26) | Potency (MKL-1) | Potency (MKL-2) | outcome (NIH3T3) | Potency (UISO) | Potency (WaGa) | Potency (C33A)

CCCCCCC[N+](CC)(CC)CCCCc1ccc(Cl)cc1
active: Potency (MKL-1) 596 nM | Potency (MKL-2) 237 nM | Potency (UISO) 4730 nM | Potency (WaGa) 668 nM
inactive: Potency (MCC-13) | Potency (MCC-26)

CC(C)(CO)[C@@H](O)C(=O)NCCCO
inactive: Potency (MCC-13) | Potency (MCC-26) | Potency (MKL-1) | Potency (MKL-2) | outcome (NIH3T3) | Potency (UISO) | Potency (WaGa) | Potency (C33A)

CC1(C)O[C@@H]2C[C@H]3[C@@H]4C[C@H](F)C5=CC(=O)CC[C@]5(C)[C@H]4[C@@H](O)C[C@]3(C)[C@]2(C(=O)CO)O1
inactive: outcome (HEK293T) | Potency (MCC-13) | Potency (MCC-26) | Potency (MKL-1) | Potency (MKL-2) | Potency (UISO) | Potency (WaGa) | Potency (C33A)

CN(C)/N=N/c1nc[nH]c1C(N)=O
inactive: Potency (MCC-13) | Potency (MCC-26) | Potency (MKL-1)

CC(Cc1cccc(C(F)(F)F)c1)NCCOC(=O)c1ccccc1 (stereo not given)
inactive: Potency (MCC-13) | Potency (MCC-26) | Potency (MKL-1) | Potency (MKL-2) | outcome (NIH3T3) | Potency (UISO) | Potency (WaGa) | Potency (C33A)

NC[C@H]1O[C@H](O[C@H]2[C@H](O[C@@H]3O[C@H](CO)[C@@H](O)[C@H]3O)C(O)[C@H](N)C[C@@H]2N)[C@H](N)[C@@H](O)[C@@H]1O (stereo not given in full)
inactive: activity change, negative = cytotoxicity (MCC-13) 8.98% [at 9.22 µM] | activity change, negative = cytotoxicity (MCC-26) 5.57% [at 9.22 µM] | activity change, negative = cytotoxicity (MKL-1) 2.77% [at 9.22 µM] | activity change, negative = cytotoxicity (MKL-2) -8.12% [at 9.22 µM] | outcome (NIH3T3) inactive [at 9.27 µM] | activity change, negative = cytotoxicity (UISO) 20% [at 9.22 µM] | activity change, negative = cytotoxicity (WaGa) 13.9% [at 9.22 µM] | activity change, negative = cytotoxicity (C33A) 11.5% [at 11.6 µM]

C=CCc1ccc(O)c(OC)c1
inactive: outcome (HEK293T) | Potency (MCC-13) | Potency (MKL-1) | Potency (MKL-2) | Potency (UISO) | Potency (WaGa) | Potency (C33A)

CC(=O)Nc1c(I)cc(I)c(C(=O)O)c1I
inactive: Potency (MCC-13) | Potency (MCC-26) | Potency (MKL-1) | Potency (MKL-2) | outcome (NIH3T3) | Potency (UISO) | Potency (WaGa) | Potency (C33A)

CC1(C)OC[C@@H](COC(=O)CCc2ccc(OC[C@@H](O)CNCCNC(=O)N3CCOCC3)cc2)O1
inactive: outcome (HEK293T) | Potency (MCC-13) | Potency (MCC-26) | Potency (MKL-1) | Potency (MKL-2) | Potency (UISO) | Potency (WaGa) | Potency (C33A)

CC(=O)[C@H]1CC[C@H]2[C@@H]3C[C@H](C)C4=CC(=O)CC[C@]4(C)[C@H]3[C@@H](O)C[C@]12C
inactive: Potency (MCC-13) | Potency (MCC-26) | Potency (MKL-1) | Potency (MKL-2) | outcome (NIH3T3) | Potency (UISO) | Potency (WaGa) | Potency (C33A)

C[C@]12C=CC(=O)C=C1[C@@H](F)C[C@@H]1[C@@H]2[C@@H](O)C[C@@]2(C)[C@H]1CC[C@]2(O)C(=O)CO
inactive: Potency (MCC-13) | Potency (MCC-26) | Potency (MKL-1) | Potency (MKL-2) | Potency (UISO) | Potency (WaGa) | Potency (C33A)

Reference: PubChem BioAssay (NCATS)
